# Results published in PubChem BioAssay.
# Several values for one entry are separate records, joined by “and”; a condition that tells them apart may be missing. Equal values may be shown once. Numbered stars: 1 amine (or outer) side, 2 acyl side, 3 side chain; on linkers, the order of the positions; unused ones are H or OH. Bridge positions count the residues as written; N and C are the ends. Square brackets hold non-standard residues; d marks the D form. Peptide text beside a SMILES is read from it. * marks the point of attachment. X4 = NC1=N[C@@H]([C@H](N[*:1])C(=O)[*:2])C[C@H](O)N1; ΔAla(Z-3-ureido) = NC(=O)N/C=C(\N)C(=O)O; β3hOrn = NCCC[C@H](N)CC(=O)*; Dap = NC[C@H](N)C(=O)O
# Test: sensitizers of A549 cells to miR-34 induction, primary screen, imaging, A549 dox-inducible miR-34, nuclei and caspase counts (AID 1347080); note: test concentration not given here
# Settings: A549 miR-34 inducible, Hoechst nuclei count, 48 h; measured here: relative caspase fold change +Dox/-Dox
row,Compound,fold change
1,CCOC(=O)O[C@]1(C(=O)COC(=O)CC)CC[C@H]2[C@@H]3CCC4=CC(=O)C=C[C@]4(C)[C@H]3[C@@H](O)C[C@@]21C,0.816
2,O=C(O)CCc1c[nH]c2ccccc12,0.538
3,NC[C@H]1O[C@H](O[C@H]2[C@H](O)[C@@H](O[C@H]3O[C@H](CO)[C@@H](O)[C@H](N)[C@H]3O)[C@H](N)C[C@@H]2N)[C@H](O)[C@@H](O)[C@@H]1O,1.26
4,CCOc1nc2cccc(C(=O)OCc3oc(=O)oc3C)c2n1Cc1ccc(-c2ccccc2-c2noc(=O)[nH]2)cc1,0.471
5,CCOC(=O)NCCCC(=O)NCCc1ccccc1,0.408
6,CCn1ncc(NC(=O)Cn2cc(-c3ncnc4ccsc34)cn2)n1,1.75
7,C[C@@]1(c2nc3c(C(N)=O)cccc3[nH]2)CCCN1,1.01
8,C[C@]12CC[C@@H]3c4ccc(OS(=O)(=O)O)cc4CC[C@H]3[C@@H]1CCC2=O,0.967
9,CNc1nc(-c2cccc(OC)c2)ncc1F,1.04
10,O=C1CN(c2ncnc3sccc23)CCN1Cc1cccc(F)c1,1.63
11,CC(C)(O/N=C(\C(=O)N[C@@H]1C(=O)N2C(C(=O)[O-])=C(C[n+]3ccccc3)CS[C@H]12)c1csc(N)n1)C(=O)O,1.51 and 1.02
12,COC(=O)CN1CCN(C(=O)Nc2n[nH]c(-c3ccco3)n2)CC1=O,1.4
13,Cn1c(=O)c2c(nc(N3CCNCC3)n2Cc2ccccc2)n(C)c1=O,0.525
14,CO/N=C(\C(=O)N[C@@H]1C(=O)N2C(C(=O)O)=C(C[N+]3(C)CCCC3)CS[C@H]12)c1csc(N)n1,0.702
15,O=c1c(-c2ccc(O)cc2)coc2cc(OC3OC(CO)C(O)C(O)C3O)ccc12 (stereo not given),0.687
16,COc1ccc2nc(Cn3cnc4cc(F)ccc4c3=O)[nH]c2c1,1.56
17,O=C1CN(c2ncnc3nc[nH]c23)CCN1Cc1cccc(F)c1,2.49
18,Cc1cccc(C)c1OCC(=O)O,0.272
19,O=c1c2nccnc2ncn1Cc1scnc1-c1ccccc1,0.515
20,CC(C)[N+]1(C)[C@@H]2CC[C@H]1CC(OC(=O)C(CO)c1ccccc1)C2 (stereo not given in full),1.21

row,Compound,fold change
1,NCCC[C@H](N)CC(=O)N[C@H]1CNC(=O)[C@H]([C@H]2C[C@H](O)NC(N)=N2)NC(=O)/C(=C/NC(N)=O)NC(=O)[C@H](CO)NC(=O)[C@H](CO)NC1=O (β3hOrn-[Dap]SS[ΔAla(Z-3-ureido)][X4]; lactam 1-C),0.791
2,O=C(O)c1ccccc1C(=O)O,0.755
3,Cc1ccc(NC(=O)c2ccc(CN3CCN(C)CC3)cc2)cc1Nc1nc(-c2cccnc2)cs1,1.16
4,CC(=O)NCC1CN(c2ccc(N3CCOCC3)c(F)c2)C(=O)O1 (stereo not given),1.72 and 0.989
5,NCc1ccccc1CC(=O)N[C@@H]1C(=O)N2C(C(=O)O)=C(CSc3nnnn3CC(=O)O)CS[C@H]12,1.15
6,CO[C@H]1C[C@H](O[C@H]2[C@H](C)[C@@H](O[C@@H]3O[C@H](C)C[C@H](N(C)C)[C@H]3OC(C)=O)[C@@H](C)C[C@@]3(CO3)C(=O)[C@H](C)[C@@H](OC(C)=O)[C@@H](C)[C@@H](C)OC(=O)[C@@H]2C)O[C@@H](C)[C@@H]1OC(C)=O,1.2 and 1.02
7,C[C@]12CC[C@H]3c4ccc(O)cc4CC[C@H]3[C@@H]1CCC2=O,1.15
8,CO[C@@]1(NC(=O)C2SC(=C(C(N)=O)C(=O)O)S2)C(=O)N2C(C(=O)O)=C(CSc3nnnn3C)CS[C@@H]21 (stereo not given in full),1.71
9,C[C@@H]1CCC[C@H](C)N1NC(=O)c1ccc(Cl)c(S(N)(=O)=O)c1,1.72 and 1.06
10,CC1(C)S[C@@H]2[C@H](NC(=O)[C@H](NC(=O)N3CCNC3=O)c3ccccc3)C(=O)N2[C@H]1C(=O)O,1.11
11,O=C(O)CNC(=O)c1cccc(O)c1,0.603
12,COc1cc(N(C)CC2COc3ccccc3O2)nc(N)n1 (stereo not given),2.02
13,Cc1nc2ccc(-c3ncnc4sccc34)cc2c(=O)[nH]1,1.29
14,CC(C)C1=NOC(c2nc(-c3cccc4ccccc34)no2)C1 (stereo not given),1.54
15,O=C(NCC1(c2nc(-c3ccccc3)cs2)CCOCC1)c1cccc(-c2noc(C(F)(F)F)n2)c1,0.412
16,N#Cc1ccc2[nH]cc(CCCCN3CCN(c4ccc5oc(C(N)=O)cc5c4)CC3)c2c1,0.515
17,CCN(Cc1nccn1C)C(=O)c1cc(-c2cnc(C)nc2)nc2cc(F)ccc12,1.32
18,COc1ccc(CC(C)NCC(O)c2ccc(O)c(NC=O)c2)cc1 (stereo not given),1.58 and 0.394
19,NS(=O)(=O)c1ccc(C(=O)NCCn2cccn2)cc1,1.97
20,Cc1c(OCC(F)(F)F)ccnc1C[S@@](=O)c1nc2ccccc2[nH]1,1.03

# Same assay, conditions: A549 miR-34 inducible, Hoechst nuclei count, 48 h; measured here: total cells with miR-34 induction; stronger effect = lower value
row,Compound,cell count
1,CCOC(=O)O[C@]1(C(=O)COC(=O)CC)CC[C@H]2[C@@H]3CCC4=CC(=O)C=C[C@]4(C)[C@H]3[C@@H](O)C[C@@]21C,5980
2,O=C(O)CCc1c[nH]c2ccccc12,8830
3,NC[C@H]1O[C@H](O[C@H]2[C@H](O)[C@@H](O[C@H]3O[C@H](CO)[C@@H](O)[C@H](N)[C@H]3O)[C@H](N)C[C@@H]2N)[C@H](O)[C@@H](O)[C@@H]1O,8420
4,CCOc1nc2cccc(C(=O)OCc3oc(=O)oc3C)c2n1Cc1ccc(-c2ccccc2-c2noc(=O)[nH]2)cc1,8160
5,CCOC(=O)NCCCC(=O)NCCc1ccccc1,8950
6,CCn1ncc(NC(=O)Cn2cc(-c3ncnc4ccsc34)cn2)n1,8160
7,C[C@@]1(c2nc3c(C(N)=O)cccc3[nH]2)CCCN1,6840
8,C[C@]12CC[C@@H]3c4ccc(OS(=O)(=O)O)cc4CC[C@H]3[C@@H]1CCC2=O,9010
9,CNc1nc(-c2cccc(OC)c2)ncc1F,8700
10,O=C1CN(c2ncnc3sccc23)CCN1Cc1cccc(F)c1,4730
11,CC(C)(O/N=C(\C(=O)N[C@@H]1C(=O)N2C(C(=O)[O-])=C(C[n+]3ccccc3)CS[C@H]12)c1csc(N)n1)C(=O)O,8430 and 9490
12,COC(=O)CN1CCN(C(=O)Nc2n[nH]c(-c3ccco3)n2)CC1=O,9430
13,Cn1c(=O)c2c(nc(N3CCNCC3)n2Cc2ccccc2)n(C)c1=O,7900
14,CO/N=C(\C(=O)N[C@@H]1C(=O)N2C(C(=O)O)=C(C[N+]3(C)CCCC3)CS[C@H]12)c1csc(N)n1,8990
15,O=c1c(-c2ccc(O)cc2)coc2cc(OC3OC(CO)C(O)C(O)C3O)ccc12 (stereo not given),5800
16,COc1ccc2nc(Cn3cnc4cc(F)ccc4c3=O)[nH]c2c1,7880
17,O=C1CN(c2ncnc3nc[nH]c23)CCN1Cc1cccc(F)c1,7800
18,Cc1cccc(C)c1OCC(=O)O,8740
19,O=c1c2nccnc2ncn1Cc1scnc1-c1ccccc1,8870
20,CC(C)[N+]1(C)[C@@H]2CC[C@H]1CC(OC(=O)C(CO)c1ccccc1)C2 (stereo not given in full),10100

row,Compound,cell count
1,NCCC[C@H](N)CC(=O)N[C@H]1CNC(=O)[C@H]([C@H]2C[C@H](O)NC(N)=N2)NC(=O)/C(=C/NC(N)=O)NC(=O)[C@H](CO)NC(=O)[C@H](CO)NC1=O (β3hOrn-[Dap]SS[ΔAla(Z-3-ureido)][X4]; lactam 1-C),9150
2,O=C(O)c1ccccc1C(=O)O,8620
3,Cc1ccc(NC(=O)c2ccc(CN3CCN(C)CC3)cc2)cc1Nc1nc(-c2cccnc2)cs1,5500
4,CC(=O)NCC1CN(c2ccc(N3CCOCC3)c(F)c2)C(=O)O1 (stereo not given),6880 and 7480
5,NCc1ccccc1CC(=O)N[C@@H]1C(=O)N2C(C(=O)O)=C(CSc3nnnn3CC(=O)O)CS[C@H]12,8230
6,CO[C@H]1C[C@H](O[C@H]2[C@H](C)[C@@H](O[C@@H]3O[C@H](C)C[C@H](N(C)C)[C@H]3OC(C)=O)[C@@H](C)C[C@@]3(CO3)C(=O)[C@H](C)[C@@H](OC(C)=O)[C@@H](C)[C@@H](C)OC(=O)[C@@H]2C)O[C@@H](C)[C@@H]1OC(C)=O,9570 and 9780
7,C[C@]12CC[C@H]3c4ccc(O)cc4CC[C@H]3[C@@H]1CCC2=O,7600
8,CO[C@@]1(NC(=O)C2SC(=C(C(N)=O)C(=O)O)S2)C(=O)N2C(C(=O)O)=C(CSc3nnnn3C)CS[C@@H]21 (stereo not given in full),8700
9,C[C@@H]1CCC[C@H](C)N1NC(=O)c1ccc(Cl)c(S(N)(=O)=O)c1,9180 and 9670
10,CC1(C)S[C@@H]2[C@H](NC(=O)[C@H](NC(=O)N3CCNC3=O)c3ccccc3)C(=O)N2[C@H]1C(=O)O,9220
11,O=C(O)CNC(=O)c1cccc(O)c1,8440
12,COc1cc(N(C)CC2COc3ccccc3O2)nc(N)n1 (stereo not given),3500
13,Cc1nc2ccc(-c3ncnc4sccc34)cc2c(=O)[nH]1,9390
14,CC(C)C1=NOC(c2nc(-c3cccc4ccccc34)no2)C1 (stereo not given),7930
15,O=C(NCC1(c2nc(-c3ccccc3)cs2)CCOCC1)c1cccc(-c2noc(C(F)(F)F)n2)c1,6620
16,N#Cc1ccc2[nH]cc(CCCCN3CCN(c4ccc5oc(C(N)=O)cc5c4)CC3)c2c1,6440
17,CCN(Cc1nccn1C)C(=O)c1cc(-c2cnc(C)nc2)nc2cc(F)ccc12,8950
18,COc1ccc(CC(C)NCC(O)c2ccc(O)c(NC=O)c2)cc1 (stereo not given),10500 and 8090
19,NS(=O)(=O)c1ccc(C(=O)NCCn2cccn2)cc1,9500
20,Cc1c(OCC(F)(F)F)ccnc1C[S@@](=O)c1nc2ccccc2[nH]1,7200
